The panel holds about 79,000 compounds, 15% with a hit somewhere; the sample as a whole holds those more often. Active and inactive are the calls of the source. Rule as the data show it: active = growth inhibition above about 70%; inactive = the rest.
Experiment: NCI Yeast Anticancer Drug Screen. Data for the rad52 strain (AID 147);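 also: 0% = growth of vehicle-treated control cultures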
Details: S. cerevisiae rad52 mutant growth inhibition, active compounds read high
Experimental: Growth inhibition of yeast strains with defined genetic alterations is measured as a screen for potential anti-cancer activity. Selected strains with alterations in DNA damage repair or cell cycle control were exposed to compounds and growth inhibition was measured relative to vehicle treated controls. The strain used in this assay is rad52

Measured: growth inhibition

CNC(=S)N/N=C(/C)CCC/C(C)=N/NC(=S)NC
inactive: at 1.2 µM 28% | at 3.7 µM 54% | at 11.0 µM 64% | at 33.0 µM 64% | at 100.0 µM 68%

Cc1c(Cl)c(C)c(Cl)c(O)c1Cl
active: at 33.0 µM 79% | at 100.0 µM 98%
inactive: at 1.2 µM 17% | at 3.7 µM 7% | at 11.0 µM 28%

O=C1c2ccccc2N2OC3(N4CCCC4)CCCCC3C12c1ccccc1 (stereo not given)
inactive: at 1.2 µM -4% | at 3.7 µM 1% | at 11.0 µM 10% | at 33.0 µM 17%
active: at 100.0 µM 98%

COC(=O)C(Cc1c[nH]c2ccccc12)N1CN(C)c2ccccc2C1=O (stereo not given)
inactive: at 1.2 µM 7% | at 3.7 µM 2% | at 11.0 µM 0% | at 33.0 µM 3%
active: at 100.0 µM 99%

CCOC(=O)Nc1ccc(C)c(NC(=O)OCC)c1
inactive: at 1.2 µM 3% | at 3.7 µM 8% | at 11.0 µM 15% | at 33.0 µM 21% | at 100.0 µM 23%

CC(C)=CCC/C(C)=C/CN1C(=O)C=CC1=O
active: at 11.0 µM 99% | at 33.0 µM 99% | at 100.0 µM 99%
inactive: at 1.2 µM 9% | at 3.7 µM 36%

NCCOc1ccc(/C(=C(/Cl)c2ccccc2)c2ccccc2)cc1
active: at 33.0 µM 98% | at 100.0 µM 96%
inactive: at 1.2 µM -10% | at 3.7 µM -15% | at 11.0 µM 23%

CCOP(=O)(OCC)/C(C#N)=C/c1ccc(-c2ccc(F)cc2F)o1
inactive: at 1.2 µM 2% | at 3.7 µM 4% | at 11.0 µM 4% | at 33.0 µM 4% | at 100.0 µM 4%
